Assay outcomes from PubChem BioAssay.
A3G deaminase – inhibitors of human APOBEC3G DNA deaminase. Q9HC16. recombinant A3G, ssDNA deamination FAM/TAMRA fluorescence. inhibition, % at 20 µM. hit rate 0.28% among 330,000. AID 493012;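 active means inhibition of at least 40% at 20 µM, with no more than 30% in the related APOBEC3A deaminase screen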
CendR NRP1 mod – NRP-1/CendR interaction modulation; FAM-RPARPAR peptide binding to NRP-1, fluorescence polarization; inhibition, % at 25 µM; hit rate 0.85% among 360,000; AID 602438;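 active means inhibition or corrected inhibition above about 18%, plus a signal ratio from 0.5 to 1.5, limit read from the data, passing the limit was not always enough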
ALR inh – human ALR oxidase inhibition via reduced H2O2 | purified ALR, DTT oxidation, H2O2 HRP-luminol luminescence | inhibition, % (no concentration beside the values) | hit rate 3.8% among 290,000 | AID 485317;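 active means mean replicate inhibition above about 79%, with every replicate also reaching it, limit read from the data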
Target sequence (P55789 whole entry, looked up): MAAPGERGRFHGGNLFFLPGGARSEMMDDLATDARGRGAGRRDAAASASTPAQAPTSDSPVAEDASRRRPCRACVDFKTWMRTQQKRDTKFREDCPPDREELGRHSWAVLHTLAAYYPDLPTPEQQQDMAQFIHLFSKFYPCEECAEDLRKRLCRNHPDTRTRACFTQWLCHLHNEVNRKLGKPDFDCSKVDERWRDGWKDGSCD
A3A deaminase – inhibitors of human APOBEC3A DNA deaminase | P31941 | hit rate 0.41% among 330,000 | inhibition, % at 20 µM | recombinant A3A, FAM/TAMRA ssDNA deamination fluorescence;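 active means at least 40% inhibition at 20 µM here, with at most 30% in a related deaminase screen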
Target sequence (P31941 whole entry, looked up): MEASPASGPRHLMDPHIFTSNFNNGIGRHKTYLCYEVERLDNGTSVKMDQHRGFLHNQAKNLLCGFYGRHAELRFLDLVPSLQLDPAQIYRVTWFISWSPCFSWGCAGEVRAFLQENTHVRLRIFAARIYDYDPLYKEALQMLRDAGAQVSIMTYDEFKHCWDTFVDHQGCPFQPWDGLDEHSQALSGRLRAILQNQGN
Yeast superoxide – yeast age-related superoxide inhibition as caloric restriction mimetic | S. cerevisiae aged cells, superoxide DHE fluorescence; stronger effect = lower value | superoxide response (% of plate mean), % at 10 µM | hit rate 0.18% among 330,000;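 active means superoxide response under a set limit, about three screen SD below normal, cut at about 65% in these data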;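 further: yeast aged for seven days with compound at 30 °C before DHE staining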
PfM18AAP inh-1 – blocks P. falciparum M18 aspartyl aminopeptidase. recombinant PfM18AAP, H-Glu-NHMec fluorogenic cleavage. inhibition, % at 7.35 µM. hit rate 1.2% among 290,000. AID 1822;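 active means inhibition above the campaign mean inhibition over all tested compounds plus 3 SD, cut at about 28% in these data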
PfM18AAP inh-2 – confirmation of Plasmodium falciparum M18 aspartyl aminopeptidase inhibitors | shares compounds with PfM18AAP inh-1 | recombinant PfM18AAP, H-Glu-NHMec fluorogenic cleavage | inhibition, % at 7.35 µM | hit rate 28% among 2,400;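 active means mean inhibition over replicate wells above the hit cutoff set for the earlier primary screen, cut at about 29% in these data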
CTSL1 confirm – Cathepsin L (human) inhibition, confirmation; shares compounds with PfM18AAP inh-1; purified cathepsin L1, Z-Leu-Arg-MCA fluorescence; inhibition, % at 5.96 µM; 2,400 tested, under 10 active;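 active means average inhibition across replicates above the hit cutoff set in the earlier primary screen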
Each line names hits and unclear results; the compound was inactive in the other large screens (follow-up assays come after a bar, where shown). Compounds with a hit are over-represented: about 5.2% of the library has one in this group of screens.

COc1ccc(C(=O)NNC2=CC(=O)CC(C)(C)C2)cc1	PfM18AAP inh-1 47.3 | PfM18AAP inh-2 inactive | CTSL1 confirm inactive
CCCCCOC(=O)Nc1ccc(S(=O)(=O)Nn2cnnc2)cc1	PfM18AAP inh-1 45.9 | PfM18AAP inh-2 48.4 | CTSL1 confirm inactive
O=C(Nn1cnnc1)c1cc2c(s1)CCCCC2	PfM18AAP inh-1 53.5 | PfM18AAP inh-2 55.1 | CTSL1 confirm inactive
Cc1ccc(S(=O)(=O)Nn2cnnc2)cc1	PfM18AAP inh-1 65.3 (no result: ALR inh) | PfM18AAP inh-2 55.9 | CTSL1 confirm inactive
O=C1c2ccccc2C(Nc2ccccc2)N1Cc1ccc2c(c1)OCO2 (stereo not given)	none
Cc1ccc(C)c(NC(=O)CN2C(=O)c3ccccc3C2=O)c1	none (no result: PfM18AAP inh-1)
O=C(/C=C1\SC(=O)NC1=O)Nc1ccc(F)cc1	ALR inh 97.4, PfM18AAP inh-1 35.7 | PfM18AAP inh-2 inactive | CTSL1 confirm inactive
CCOC(=O)C1CCCN(Cc2cc(Br)ccc2OC)C1 (stereo not given)	none
CN(CC(=O)Nc1ccc(F)cc1)C(=O)COC(=O)CNC(=O)c1ccc(Cl)cc1Cl	none (no result: PfM18AAP inh-1)
COc1ccc(O)c(/C=C2/SC(=S)N(Cc3ccccc3)C2=O)c1	PfM18AAP inh-1 41.6 | PfM18AAP inh-2 inactive | CTSL1 confirm inactive
O=C(O)c1ccccc1-c1ccc(/C=C2\SC(=O)N(c3ccccc3)C2=O)o1	none
CC(C)N(C(C)C)S(=O)(=O)c1ccc(NN)nc1	PfM18AAP inh-1 38 | PfM18AAP inh-2 37 | CTSL1 confirm inactive
CN(C)/N=C/C=C1\CCC/C(=C\c2ccc(F)c(F)c2)C1=O	PfM18AAP inh-1 38 | PfM18AAP inh-2 inactive | CTSL1 confirm inactive
C[C@@H]1O[C@@H](O[C@H]2[C@H](O)[C@@H](O)[C@H](Oc3c(-c4ccc(O)cc4)oc4cc(O)cc(O)c4c3=O)O[C@@H]2CO)[C@H](O)[C@H](O)[C@H]1O	none (no result: PfM18AAP inh-1)
COC(=O)Nc1nc(Sc2ncc(C(F)(F)F)cc2Cl)n[nH]1	PfM18AAP inh-1 69.5 | PfM18AAP inh-2 70.3 | CTSL1 confirm inactive
Cn1c(O)c(/C=N/NC(=O)c2cc3ccccc3cc2O)c2ccccc21	PfM18AAP inh-1 32 (no result: ALR inh) | PfM18AAP inh-2 inactive | CTSL1 confirm inactive
CC1CCc2c(sc(NC(=O)CSc3ncn[nH]3)c2C#N)C1 (stereo not given)	none
COc1cc(C)c(NC(=O)C(=S)NCCc2ccccc2)cc1C	PfM18AAP inh-1 47.5 | PfM18AAP inh-2 inactive | CTSL1 confirm inactive
COc1ccc(CNC(=O)C(=O)NCC2OCCN2S(=O)(=O)c2ccc(OC)c(OC)c2)cc1 (stereo not given)	none
Cc1cc(C)c2cc(CN(Cc3ccco3)C(=O)NCc3ccccc3)c(=O)[nH]c2c1	PfM18AAP inh-1 35.0 | PfM18AAP inh-2 inactive | CTSL1 confirm inactive
Cc1nc2ccccc2nc1N/N=C/c1ccc(O)cc1	ALR inh 84.7, PfM18AAP inh-1 36.8 | PfM18AAP inh-2 inactive | CTSL1 confirm inactive
Cc1cc(C(=O)NC2CC(C)(C)Cc3c2cnn3-c2cccc(F)c2)n(C)n1 (stereo not given)	none
CC1(C)Cc2c(c(N3CCOCC3)nc3sc(C(N)=O)c(N)c23)CO1	PfM18AAP inh-1 43.3 | PfM18AAP inh-2 inactive | CTSL1 confirm inactive
Cc1ccc(NC(=S)N(CCN(C)C)Cc2cccs2)c(C)c1	PfM18AAP inh-1 36 | PfM18AAP inh-2 inactive | CTSL1 confirm inactive
O=C(Nc1ccccc1)c1cc(-n2cnnc2)ccc1Cl	none
Cc1nnc(SCC(=O)Nc2ccccc2)n(N)c1=O	none (no result: ALR inh)
N=C1SCC(=O)N1/N=C/c1ccccc1	none
O=C(N/N=C/c1cc(Br)c(O)c(Br)c1O)c1ccc2c(c1)OCCO2	none (no result: ALR inh)
O=C(Nc1ccc(F)c(F)c1)C1CCCN(S(=O)(=O)c2cccc3nonc23)C1 (stereo not given)	none
COc1ccc(C2Nc3cccc4cccc(c34)N2)cc1Br	PfM18AAP inh-1 35 | PfM18AAP inh-2 inactive | CTSL1 confirm inactive
Cc1ccc(NC(=O)c2sc3nc(N4CCOCC4)c4c(c3c2N)CC(C)(C)OC4)cc1	PfM18AAP inh-1 38.6 | PfM18AAP inh-2 inactive | CTSL1 confirm inactive
O=C(NNc1ccc(Cl)nn1)c1ccc(Cl)cc1	PfM18AAP inh-1 38.4 | PfM18AAP inh-2 inactive | CTSL1 confirm inactive
COc1cc2cc(CN(Cc3ccc4c(c3)OCO4)C(=O)c3ccco3)c(=O)[nH]c2cc1OC	none
